Test results reported in PubChem BioAssay (NCATS).
Results filed as inconclusive are left out. Activity calls are given as the source filed them. The call rests on the fitted dose curve; in most records, active means well fitted curve in the direction sought with a large enough effect; inconclusive means small, poorly fitted or top-dose-only effect, or another doubt; inactive means no such curve, though single readings can be large; an effect the other way counts as inactive or inconclusive.

How the values were obtained:
[1] = qHTS of pediatric cancer cell lines to identify multiple opportunities for drug repurposing: Primary screen for Rh30 cells (AID 1347107); further: nearly all actives have a fitted effect of over 75% in size
In short: (§1)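 Cells (500-1,000/well) rested 5 h, then received compounds for 48 h; metabolically active cells were measured by CellTiter-Glo luminescence. Final concentrations spanned up to 46 µM (MIPE, 11-point) or 0.59 nM-46 µM (NPC, 8-point) in primary screens, 11-point in follow-ups.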

[2] = qHTS of pediatric cancer cell lines to identify multiple opportunities for drug repurposing: Primary screen for Rh41 cells (AID 1347108); further: nearly all actives have a fitted effect of over 70% in size
In short: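 Plated cells (500-1,000 per well, growth media) were allowed to settle for 5 hours, treated with compound dilutions for 48 hours, then lysed with CellTiter-Glo for 15 min at room temperature before luminescence reading.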

[3] = qHTS of pediatric cancer cell lines to identify multiple opportunities for drug repurposing: Confirmatory screen for NB1643 cells (AID 1347109); further: nearly all actives have a fitted effect of over 45% in size
In short: as §1

[4] = qHTS of pediatric cancer cell lines to identify multiple opportunities for drug repurposing: Confirmatory screen for A673 cells (AID 1347110);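 further: cells exposed to compound for 48 h before the viability read; nearly all actives have a fitted effect of over 65% in size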
In short: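 Viability was read as ATP luminescence (CellTiter-Glo) after 48 h of compound exposure at 37 C in A673 cells seeded at 500-1,000/well. Titrations reached 46 uM final, with 11 points in the confirmatory screen. Concentration-response curves were fitted directly.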

[5] = qHTS of pediatric cancer cell lines to identify multiple opportunities for drug repurposing: Confirmatory screen for SK-N-MC cells (AID 1347111);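 further: cells exposed to compound for 48 h before the readout; nearly all actives have a fitted effect of over 70% in size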
In short: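 Seed 500-1,000 cells/well; rest 5 h at 37 degrees C. Pin-transfer compounds, 11-point titration. Incubate 48 h. Add CellTiter-Glo, 15 min RT, read luminescence.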

[6] = qHTS of pediatric cancer cell lines to identify multiple opportunities for drug repurposing: Confirmatory screen for BT-12 cells (AID 1347112); further: nearly all actives have a fitted effect of over 55% in size
In short: as §1

[7] = qHTS of pediatric cancer cell lines to identify multiple opportunities for drug repurposing: Confirmatory screen for LAN-5 cells (AID 1347113); further: nearly all actives have a fitted effect of over 65% in size
In short: as §1

[8] = qHTS of pediatric cancer cell lines to identify multiple opportunities for drug repurposing: Confirmatory screen for DAOY cells (AID 1347114); further: nearly all actives have a fitted effect of over 65% in size
In short: (§2)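 Viability measured as metabolically active cells via CellTiter-Glo luminescence following 48 hours of compound exposure, 11-point dilutions in confirmatory testing. 500-1,000 cells/well plated 5 hours before dosing; controls were DMSO and 2.3 µM bortezomib.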

[9] = qHTS of pediatric cancer cell lines to identify multiple opportunities for drug repurposing: Confirmatory screen for NB-EBc1 cells (AID 1347115);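 further: cells exposed to compound for 48 h before the viability read; nearly all actives have a fitted effect of over 45% in size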
In short: as §1

[10] = qHTS of pediatric cancer cell lines to identify multiple opportunities for drug repurposing: Confirmatory screen for SJ-GBM2 cells (AID 1347116); further: nearly all actives have a fitted effect of over 60% in size
In short: as §2
Potency means the concentration at half of the fitted maximal effect.

Compound | Potency [1] | Potency [2] | Potency [3] | Potency [4] | Potency [5] | Potency [6] | Potency [7] | Potency [8] | Potency [9] | Potency [10]
CCCCOc1c(C(=O)c2c(F)cc(C)cc2F)cnc2n[nH]cc12 | inactive | 18700 nM (active) | – | – | – | – | – | – | – | –
C=CC(=O)Nc1cccc(Oc2nc(Nc3ccc(N4CCN(C)CC4)cc3)ncc2Cl)c1 | 18700 nM (active) | 11800 nM (active) | 8270 nM (active) | 16500 nM (active) | 1310 nM (active) | 16500 nM (active) | 6570 nM (active) | 18500 nM (active) | 18500 nM (active) | –
COc1ccc(CC2SC(=O)NC2=O)cc1C(=O)NCc1ccc(C(F)(F)F)cc1 (stereo not drawn) | inactive | inactive | – | – | – | – | – | – | – | –
O=C(O)[C@H](Cc1c[nH]c2ccccc12)N1C(=O)c2ccccc2C1=O | inactive | inactive | – | – | – | – | – | – | – | –
CNC(=O)c1c(F)cccc1Nc1nc(Nc2cc3c(cc2OC)CCN3C(=O)CN(C)C)nc2[nH]ccc12 | 2960 nM (active) | 148 nM (active) | 465 nM (active) | 11700 nM (active) | 414 nM (active) | – | 208 nM (active) | – | 5850 nM (active) | 928 nM (active)
CC(C)(O)CCc1ccc(OCc2cc(-c3cccc(OC(F)F)c3)c3ncccc3c2)cc1 | inactive | inactive | – | – | – | – | – | – | – | –
COC(=O)[C@]12CCC(C)(C)C[C@@H]1[C@@H]1C(=O)C=C3[C@@]4(C)C=C(C#N)C(=O)C(C)(C)[C@@H]4CC[C@@]3(C)[C@]1(C)CC2 | 1480 nM (active) | 1180 nM (active) | 3290 nM (active) | 1650 nM (active) | 3690 nM (active) | 7370 nM (active) | 2610 nM (active) | 2330 nM (active) | 5850 nM (active) | 4140 nM (active)
Cc1nc2ccc(CN(C)c3ccc(C(=O)N[C@@H](CCC(=O)O)C(=O)O)s3)cc2c(=O)[nH]1 | inactive | inactive | inactive | 82.7 nM (active) | 18.5 nM (active) | inactive | inactive | inactive | – | –
NC(=O)c1c(OCc2c(F)cc(Br)cc2F)nsc1NC(=O)NCCCCN1CCCC1 | 20900 nM (active) | 18700 nM (active) | – | – | – | – | – | – | – | –
O=C(c1ccc(Nc2nccc(-c3cc4ccccc4s3)n2)cc1)N1CCC(N2CCCC2)CC1 | 23500 nM (active) | 18700 nM (active) | – | – | – | – | – | – | – | –
CN1c2cc(O)c(N=NC(N)=O)cc2CC1S(=O)(=O)O (stereo not drawn) | inactive | inactive | – | – | – | – | – | – | – | –
CC(O)C1C(=O)N2C(C(=O)O)=C(SC3CNC(C(=O)N(C)C)C3)C(C)C12 (stereo not drawn) | inactive | inactive | – | – | – | – | – | – | – | –
Cc1[nH]nc2ccc(-c3cncc(OC[C@@H](N)Cc4ccccc4)c3)cc12 | inactive | 4690 nM (active) | 1170 nM (active) | 1510 nM (active) | 2330 nM (active) | 9270 nM (active) | 3290 nM (active) | 4270 nM (active) | – | –
OCCCNc1cc(-c2ccnc(Nc3cccc(Cl)c3)n2)ccn1 | inactive | 235 nM (active) | 104 nM (active) | 92.8 nM (active) | 261 nM (active) | 329 nM (active) | 261 nM (active) | – | inactive | 369 nM (active)
COCCn1c2c([n+](Cc3cnccn3)c1C)C(=O)c1ccccc1C2=O | 14.8 nM (active) | 46.9 nM (active) | 208 nM (active) | 16.5 nM (active) | 9.3 nM (active) | 9.3 nM (active) | 5.9 nM (active) | 41.4 nM (active) | 1040 nM (active) | 65.7 nM (active)
CN1CCN(Cc2ccc(NC(=O)Nc3ccc(Oc4cc(NC(=O)C5CC5)ncn4)cc3)cc2C(F)(F)F)CC1 | 20900 nM (active) | 469 nM (active) | 1850 nM (active) | 131 nM (active) | 131 nM (active) | 465 nM (active) | 1040 nM (active) | 522 nM (active) | 23300 nM (active) | 1650 nM (active)
Cn1c(CNc2ccc(C(=N)N)cc2)nc2cc(C(=O)N(CCC(=O)O)c3ccccn3)ccc21 | inactive | inactive | – | – | – | – | – | – | – | –
CC(C)(C)c1cc(C(C)(C)C)c(NC(=O)c2c[nH]c3ccccc3c2=O)cc1O | inactive | – | – | – | 14700 nM (active) | – | – | 18500 nM (active) | 16500 nM (active) | –
CC=CC1=C(C(=O)O)N2C(=O)[C@H](NC(=O)[C@H](N)c3ccc(O)cc3)[C@@H]2SC1 | inactive | inactive | inactive | – | – | inactive | inactive | inactive | inactive | –
CC(C)c1cc(-c2n[nH]c(=O)n2-c2ccc3c(ccn3C)c2)c(O)cc1O | inactive | – | – | 18500 nM (active) | inactive | – | inactive | – | inactive | inactive

Compound | Potency [1] | Potency [2] | Potency [3] | Potency [4] | Potency [5] | Potency [6] | Potency [7] | Potency [8] | Potency [9] | Potency [10]
CNC(=O)c1nn(C)c2c1C(C)(C)Cc1cnc(Nc3ccc(N4CCN(C)CC4)cc3)nc1-2 | inactive | 11800 nM (active) | – | 928 nM (active) | 1170 nM (active) | 9270 nM (active) | 1850 nM (active) | 9270 nM (active) | – | 657 nM (active)
COc1ccc(-c2cc3c(C)nc(N)nc3n(C3CCC(OCCO)CC3)c2=O)cn1 (stereo not drawn) | 4180 nM (active) | 118 nM (active) | inactive | – | – | inactive | inactive | inactive | inactive | inactive
CC(C)C[C@H](NC(=O)CNC(=O)c1cc(Cl)ccc1Cl)B(O)O | 1870 nM (active) | 469 nM (active) | – | – | inactive | 465 nM (active) | – | 185 nM (active) | – | 185 nM (active)
Nc1ccccc1NC(=O)c1ccc(CNC(=O)OCc2cccnc2)cc1 | 18700 nM (active) | 3720 nM (active) | 2140 nM (active) | – | 302 nM (active) | – | 2690 nM (active) | 1910 nM (active) | 30200 nM (active) | 13500 nM (active)
COc1cccc(Nc2c(C(N)=O)cnc3c(C)cc(S(=O)(=O)c4cccc(C(=O)N(C)C)c4)cc23)c1 | inactive | inactive | inactive | inactive | – | inactive | inactive | inactive | inactive | inactive
CC(C)CC(=O)Nc1n[nH]c2c1CN(C(=O)C1CCN(C)CC1)C2(C)C | inactive | 3720 nM (active) | inactive | 1040 nM (active) | – | 2930 nM (active) | – | – | – | –
CNC(=O)c1ccc(N2C(=S)N(c3cnc(C#N)c(C(F)(F)F)c3)C(=O)C23CCC3)cc1F | 1660 nM (active) | 1480 nM (active) | inactive | – | inactive | inactive | inactive | inactive | inactive | inactive
C=CC(=O)N1CCC[C@@H](n2nc(-c3ccc(Oc4ccccc4)cc3)c3c(N)ncnc32)C1 | 11800 nM (active) | – | – | – | 5850 nM (active) | inactive | – | – | 9270 nM (active) | inactive
Cc1cn(-c2cc(NC(=O)c3ccc(C)c(Nc4nccc(-c5cccnc5)n4)c3)cc(C(F)(F)F)c2)cn1 | inactive | inactive | 18500 nM (active) | – | inactive | inactive | 18500 nM (active) | – | inactive | –
NC(=O)c1cccc2cn(-c3ccc([C@@H]4CCCNC4)cc3)nc12 | inactive | inactive | – | 5220 nM (active) | 2080 nM (active) | inactive | – | – | – | inactive
Nc1cc(C(F)(F)F)c(-c2cc(N3CCOCC3)nc(N3CCOCC3)n2)cn1 | 11800 nM (active) | 1180 nM (active) | – | 2930 nM (active) | 5220 nM (active) | – | – | – | – | –
Cc1cc(Nc2cc(N3CCN(C)CC3)nc(Sc3ccc(NC(=O)C4CC4)cc3)n2)n[nH]1 | 18700 nM (active) | 11800 nM (active) | 4140 nM (active) | 13100 nM (active) | 131 nM (active) | – | – | 5220 nM (active) | – | –
COc1cc2c(Oc3ccc(-c4cnc(Nc5ccc(F)cc5)n(C)c4=O)cc3F)ccnc2cc1OCCCN1CCOCC1 | 9350 nM (active) | 4690 nM (active) | 11700 nM (active) | – | 2930 nM (active) | 20800 nM (active) | 7370 nM (active) | 11700 nM (active) | 18500 nM (active) | 14700 nM (active)
CC1(C)CCC(c2ccc(Cl)cc2)=C(CN2CCN(c3ccc(C(=O)NS(=O)(=O)c4ccc(N[C@H](CCN5CCOCC5)CSc5ccccc5)c(S(=O)(=O)C(F)(F)F)c4)cc3)CC2)C1 | 9350 nM (active) | 5900 nM (active) | inactive | – | – | inactive | inactive | 9270 nM (active) | inactive | –
CC(NCc1ccc2c(c1)nc(NC(=O)c1ccc(-c3cn[nH]c3)s1)n2CC(C)(C)O)C(C)(C)C (stereo not drawn) | 14800 nM (active) | 743 nM (active) | 293 nM (active) | 827 nM (active) | – | 928 nM (active) | – | 1470 nM (active) | 827 nM (active) | 1040 nM (active)
C=CC(=O)Nc1cccc(Oc2nc(Nc3ccc(N4CCN(C)CC4)cc3OC)ncc2Cl)c1 | 23500 nM (active) | 118 nM (active) | 23300 nM (active) | 20800 nM (active) | 13100 nM (active) | – | – | – | inactive | 11700 nM (active)
CC[C@@H]1C(=O)N(C)c2cnc(Nc3ccc(C(=O)NC4CCC(N5CCN(CC6CC6)CC5)CC4)cc3OC)nc2N1C(C)C (stereo partly drawn) | 16600 nM (active) | 2350 nM (active) | inactive | – | – | inactive | inactive | inactive | inactive | inactive
COc1ccc(-n2nc(C(N)=O)c3c2C(=O)N(c2ccc(N4CCCCC4=O)cc2)CC3)cc1 | inactive | inactive | inactive | inactive | – | inactive | – | – | inactive | 2330 nM (active)
CCn1nnc2c(N3CCOCC3)nc(-c3ccc(NC(=O)Nc4ccc(C(=O)N5CCN(C)CC5)cc4)cc3)nc21 | 7430 nM (active) | 93.5 nM (active) | 1850 nM (active) | – | 657 nM (active) | – | 522 nM (active) | – | – | 737 nM (active)
CC1=C(CO)C(=O)O[C@@H]([C@@H](C)[C@H]2CC[C@H]3[C@@H]4C[C@H]5O[C@]56[C@@H](O)C=CC(=O)[C@]6(C)[C@@H]4CC[C@]23C)C1 | 2350 nM (active) | 1180 nM (active) | – | 18500 nM (active) | inactive | 10400 nM (active) | – | inactive | inactive | inactive
